SMILES strings stand for the structures. The source made the active and inactive calls. How the source made its calls: active means hit-call score of the fitted dose curve at least 0.9, where 1 is the maximum; inactive means score below 0.9.

A short description of this assay: CCTE_Harrill_HTTr_Viability_MCF7: CCTE's 6-hour Cell Viability Assessment for the High-Throughput Transcriptomics (HTTr) Platform, in MCF-7 cells cultured in DMEM + 10% fetal bovine serum, Harrill Lab (AID 2284010). From the text:
This is a cell-based assay that evaluates cell viability using high content imaging to evaluate membrane integrity using propidium iodide dye exclusion in a 384 well format.One of seven assay components measured from the CCTE_Harrill_HTTr_Viability assay. This was part of a full screening experiment. This is a cell-based assay that evaluates cell viability in MCF-7 cells cultured in DMEM + 10% fetal bovine serum. High content imaging is used to evaluate membrane integrity using propidium iodide dye exclusion. Measurements are taken at 6 hours after chemical dosing in 384-well format.The assay component endpoint CCTE_Harrill_HTTr_Viability_MCF7 was analyzed with bidirectional fitting relation to DMSO as the negative control and baseline of activity. Using a type of viability reporter, gain-of-signal activity can be used to evaluate membrane integrity using propidium iodide dye exclusion to understand changes in cytotoxicity. To generalize the intended target to other relatable targets, this assay endpoint is annotated to cell cycle, where the subfamily is cytotoxicity.
Chemicals were tested in MCF7 cells in an eight point dilution series with a six hour exposure duration.
Consider `CCCCCCCO`, for which the outcome was inactive.
With `Oc1ccc(/C=C/c2cc(O)cc(O)c2)cc1` the entry was “inactive”; with `Cc1c(C(=O)c2c[nH]n(C)c2=O)ccc(S(C)(=O)=O)c1C1=NOCC1`, “inactive”.
For `CC=CC(=O)OCC(C)C` the value was “inactive”; for `CCCCOCCOC(=O)COc1ccc(Cl)cc1Cl`, “inactive”.
With `CCCCCCCCCCCCC` the entry was “inactive”.
In the case of `C1CNCCN1`, the outcome was inactive.
With `CC1=CCC(C(C)C)C=C1` (stereo not given) the entry was “inactive”; with `CC(=O)/C=C/C1C(C)=CCCC1(C)C` (stereo not given), “inactive”; with `C=C1C[C@H]2[C@@H]3C=C(C)C4=CC(=O)CC[C@]4(C)[C@H]3CC[C@]2(C)[C@@]1(OC(C)=O)C(C)=O`, “inactive”.
For `CN(C)c1ccc2nc3ccc(=[N+](C)C)cc-3sc2c1` the value was “inactive”; for `Cc1noc(NS(=O)(=O)c2ccc(N)cc2)c1C`, “inactive”; for `Oc1c(Cl)cc(Cl)c(Cl)c1Cl`, “inactive”.
`CC(C=O)c1ccccc1` (stereo not given): the outcome was inactive.
For `COc1ccc(-c2coc3cc(O)cc(O)c3c2=O)cc1` the value was “inactive”.
For `C=CCCCCCCCCC=O` the value was “inactive”; for `CCCCCCO`, “inactive”.
With `CC(C)CO` the entry was “inactive”.
Take `C=C(C)C1CC=C(C)CC1` (stereo not given): the result was inactive.
With `C1CCSC1` the entry was “inactive”.
For `COc1ccc(C(=O)c2ccccc2)c(O)c1` the value was “inactive”.
For `Clc1cc(Cl)c(Cl)c(Cl)c1Cl` the value was “inactive”; for `C=Cc1ccc(OC(C)=O)cc1`, “inactive”.
Consider `CCCCC/C=C\C/C=C\CCCCCCCC(=O)O`, for which the outcome was inactive.
With `CCCCCCCC(=O)OCC(COC(=O)CCCCCCC)OC(=O)CCCCCCC` the entry was “inactive”; with `CCOC(=O)/C=C\C(=O)OCC`, “inactive”; with `COC(Cc1ccccc1)OC`, “inactive”.
Turning to `Nc1ncnc2nc[nH]c12`, the result was inactive.
For `Oc1ccc(-c2ccccc2)c(Cl)c1` the value was “inactive”; for `CCCCC1C(=O)N(c2ccccc2)N(c2ccccc2)C1=O`, “inactive”.
With `CC(C)(CO)C(O)C(=O)NCCCO` (stereo not given) the entry was “inactive”.
On to `CCCC(C)C(=O)OCC` (stereo not given), for which the result was inactive.
With `O=C(O)CCCC(=O)O` the entry was “inactive”; with `Cc1ccc([N+](=O)[O-])cc1N`, “inactive”; with `CCCCOCC(C)O` (stereo not given), “inactive”.
Consider `c1ccc2c(c1)[nH]c1ccccc12`, for which the outcome was inactive.
Take `Cc1c[nH]c(=O)[nH]c1=O`: the outcome was inactive.
For `CC1(C)CC(O)CC(C)(C)N1[O]` the value was “inactive”; for `O=C(O)CCC(=O)O`, “inactive”; for `NNS(=O)(=O)c1ccc(Oc2ccc(S(=O)(=O)NN)cc2)cc1`, “inactive”.

These data come from PubChem BioAssay (EPA / NIEHS).
